# Bioassay records (PubChem)
# Hits are enriched below; roughly 9.5% of the tested compounds scored in any of these assays.
# RE007 growth inh: less growth of the S. pombe RE007 Vpr strain. Potency, µM (top dose mostly 92.2 µM), for inactives: at the highest dose activity change, negative = less growth, actives largely listed as inhibitors. AID 651644. S. pombe RE007 Vpr strain, BacTiter-Glo ATP luminescence, 24 h. hit rate 0.21% among 360,000; active = well fitted falling curve with a large enough effect; inconclusive = small, poorly fitted or top-dose-only effect; inactive = no such curve, though single readings can be large or run the other way; also: % is scaled to controls: 0 for no effect and ±100 for the full control effect; nearly all actives have a fitted effect of over 50% in size
#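 Fission yeast strain RE007, carrying one chromosomally integrated HIV-1 vpr copy, was seeded at OD 0.01 in PMG+AL medium with 23 nL pinned compound. After 24 h at 30 °C and 99% humidity, viability was read by BacTiter-Glo luminescence.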
# SARS PLP yeast: blocks SARS-CoV papain-like protease in a yeast assay; S. cerevisiae expressing SARS-CoV PLpro, growth rescue; Potency, µM (highest dose often 32.9 µM), for the others: top-dose activity, positive = growth rescue, actives largely listed as activators; hit rate 0.19% among 330,000; AID 485353; calls by dose curve; also: 0% is about no effect; nearly all actives have a fitted effect of over 55% in size
# NS1 inh: influenza NS1 inhibition | Potency, µM (titrated, usually from 46.1 µM), for the others: top-dose activity, positive = more growth | hit rate 0.4% among 270,000; calls by dose curve; also: actives are rising curves; nearly all actives have a fitted effect of over 50% in size
#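 Recovery from NS1-induced slow growth read by OD600 in budding yeast switched to galactose assay medium (pH 6.0, -URA) at 1:100 dilution. Compound 23 nl per well; the matching strain lacking NS1 serves as control.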
# Pf growth 96h: P. falciparum growth inhibition at 96 hours; P. falciparum luciferase reporter growth, 96 h; Potency, µM (titrated, usually from 28.7 µM), inactives show at the top dose activity change, negative = inhibition, hits mostly inhibitors; hit rate 6.9% among 320,000; also: % is scaled to controls: 0 for no effect and ±100 for the full control effect
#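 Luminescence readout: decreased luciferase signal marks inhibited growth of reporter-expressing P. falciparum in infected red cells (2% hematocrit, 0.05% parasitemia final), exposed to compound two generations (96 h, 37 C, 5% CO2).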
# Pf growth 48h: P. falciparum growth inhibition at 48 hours (one generation). P. falciparum luciferase growth in erythrocytes, 48 h. Potency, µM (titrated, usually from 28.7 µM), without a hit: top-dose activity change, negative = inhibition, hits mostly inhibitors. hit rate 5.9% among 310,000; also: % is scaled to controls: 0 for no effect and ±100 for the full control effect
#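 Erythrocytes infected with P. falciparum carrying an integrated firefly luciferase reporter (2% hematocrit, 0.1% parasitemia final) were exposed to compounds in RPMI 1640 with 0.5% Albumax at 37 C, 5% CO2. Growth inhibition was scored as reduced luminescence.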
# Active calls of the source: *; ? = inconclusive; nt = no result shown; [ ] = another dose, or the depositor's remark. Unless noted, calls follow the shape of the dose curve; as a rule, active = well fitted inhibition curve with a large enough effect; inconclusive = small, poorly fitted or top-dose-only effect, or another doubt; inactive = no such curve, though single readings can be large or run the other way. Potency is read from the fitted curve at half-maximal effect.
SMILES,RE007 growth inh,SARS PLP yeast,NS1 inh,Pf growth 96h,Pf growth 48h
CCC1(c2ccccc2)NC(=O)N(CC(=O)Nc2ccc(N3CCCC3)cc2C)C1=O (configuration not stated),-2%,-17%,nt,1%,?
CC1CCCCC1NC(=O)C1CCN(c2c3c(nc4ncnn24)CCC3)CC1 (configuration not stated),-8%,?,17%,-8%,9.3µM*
CCn1ncc(Br)c1C(=O)Nc1ccc(C(C)C)cc1,5%,-2%,3%,?,-8%[0.00184 µM]
CCc1cccc(OCC2Cn3c(nc4c3c(=O)[nH]c(=O)n4C)O2)c1 (configuration not stated),3%,1%,-9%,12µM*,5%
Cc1ccc(NC(=O)C2CCCN(S(=O)(=O)c3c(C)noc3C)C2)cc1F (configuration not stated),-2%,3%,-1%,2.3µM*,?
COc1ccc(C(C(=O)NC2CCCC2)N(C(=O)c2ccoc2C)c2ccc(C)cc2)cc1 (configuration not stated),1%,-10%,-3%,?,10µM*
OCCOc1ccccc1,-3%,-2%,nt,0%,-14%
CC1CCN(C(=O)C2CCN(C(=O)c3cc4sccc4n3Cc3ccc(F)cc3)CC2)CC1,12%,3%,-50%,31%,?
Cc1c(Cl)c([N+](=O)[O-])nn1CC(=O)N1CCN(Cc2ccccc2)CC1,-1%,0%,-1%,0%,8%
C[C@@H](NC(=O)c1nc[nH]c1C(=O)N(C)Cc1ccccc1)c1ccccc1,21%,-2%,nt,15%,-13%
CC1(OC(=O)C2CCCC2)C(=O)C=C2C=C(c3ccsc3)N(C3CCCCC3)C=C2C1=O (configuration not stated),1%,2%,17%,?,12µM*
Cc1ccc(CN2CC(C(=O)Nc3cc(C)ccn3)CC2=O)cc1 (configuration not stated),7%,-5%,nt,137%,86%
O=C(c1ccc2c(=O)n(Cc3ccco3)c(=S)[nH]c2c1)N1CCN(c2ccccc2)CC1,6%,-5%,-5%,12µM*,7%
c1ccc2c(N3CCCCC3)nc(N3CCCC3)nc2c1,9%,?,-39%,4.7µM*,13µM*
COc1ccc(NS(=O)(=O)c2cc(NC(=O)Cc3c(F)cccc3Cl)ccc2OC)cc1,13%,9%,nt,?,5.9µM*
Cc1ccc2nc(NC(=O)C3CCN(S(=O)(=O)c4cccs4)CC3)sc2c1,-14%,-19%,-31%,0%,?
COc1cc2c(cc1OC)C1=NC(=O)CN1C(SCc1ccccc1)=N2,-4%,3%,13%,nt,10µM*
CCOC(=O)C1=C(C)NC2=C(C(=O)CC(c3cccs3)C2)C1c1cccs1 (configuration not stated),0%,3%,2%,?,4.1µM*
Cc1ccc(NC(=O)/C=C\C(=O)O)c([N+](=O)[O-])c1,-16%,6%,8%,39%,-2%
CCOc1c(Br)cc(CNC2CCCCCCC2)cc1OC,17%,0%,-5%,6%,10µM*
COc1ccc(C2C(C(C)=O)=C(O)C(=O)N2c2ccc(Br)cn2)cc1 (configuration not stated),0%,-1%,24%,4.1µM*,?
N#CC1(Cc2ccc(Cl)cc2)c2ccccc2C=CN1C(=O)c1ccccc1 (configuration not stated),9%,-4%,-4%,?,nt
CCC(=O)Nc1ccc(OCC2CCCO2)cc1 (configuration not stated),17%,?,28%,12µM*,41%
Cc1ccsc1C(=O)N1CCC1(C)C(=O)NS(=O)(=O)c1ccc(C#N)cc1 (configuration not stated),14%,nt,nt,nt,nt
Cc1ccc(-c2csc3ncn(CC(=O)N4CCOCC4)c(=O)c23)cc1,-5%,2%,-8%,6%,4%
SMILES,RE007 growth inh,SARS PLP yeast,NS1 inh,Pf growth 96h,Pf growth 48h
COc1cccc(C(=O)NCCS(=O)(=O)NCc2ccco2)c1,63%,0%,nt,66%,40%
CC(C)C[C@@H]1NC(=O)[C@H](C(C)C)NC(=O)c2cc([N+](=O)[O-])cc(I)c2NCC[C@@H](C(N)=O)NC1=O,-15%,-14%,?,2.1µM*,?
CCn1c(CN2CCN(C(c3ccccc3)c3ccccc3)CC2)nc2c1c(=O)n(C)c(=O)n2C,5%,2%,4%,3.3µM*,nt
CCCCNc1c(-c2ccc(OC)c(SC3CCCCC3)c2)nc2ccc(C)cn12,-10%,16%,nt,nt,nt
COCCN(C(=S)Nc1c(C)cc(C)cc1C)C(C)c1cccs1 (configuration not stated),-13%,0%,nt,?,?
c1ccc(C(c2ccccc2)c2noc(CN3CCN(C4CCCC4)CC3)n2)cc1,-1%,-2%,0%,-16%,?
CCOc1ccccc1NC(=O)c1ccc(S(=O)(=O)N2CCCCC2)cc1,-3%,-10%,-6%,1%,?
C[n+]1c2n(c3ccccc31)N=C(c1ccccc1)CS2,-28%,1%,-5%,?,2.1µM*
O=C(NCc1ccccc1)c1cc2ccccc2oc1=O,4%,-7%,-6%,-29%,28%
COc1ccc(C(C)=O)cc1CSCCC(=O)O,15%,-4%,3%,9%,13%
COc1cc(/C=C/C(=O)OCC(=O)Nc2c(C)n(C)n(-c3ccccc3)c2=O)ccc1O,-3%,-7%,-8%,1%,-6%
COc1ccccc1CN1CC(C(=O)NCc2cccnc2)CC1=O (configuration not stated),0%,1%,-13%,2.1µM*,15%
Cc1cccn2c(=O)c3cc(C(=O)NC4CCCC4)c(=N)n(CCc4ccccc4)c3nc12,-4%,0%,1%,4.1µM*,0.47µM*
CCOc1cc(C(=S)N2CCCC2)ccc1OC,-3%,0%,-3%,12%,nt
CC[n+]1c(/C=C2\Sc3ccccc3N2C)ccc2cccc(C)c21,?,-5%,-74%,10%,?
O=C(COc1ccccc1Cc1ccccc1)Nc1cccc(S(=O)(=O)N2CCOCC2)c1,1%,-3%,nt,4.1µM*,13µM*
O=C(Nc1cccc(-c2csc(Nc3cccc(C(F)(F)F)c3)n2)c1)c1cc([N+](=O)[O-])cc(C(F)(F)F)c1,-10%,-5%,5%,?,?
O=C(COc1ccc(Cl)cc1)NCc1nnc(SCC(=O)NC2CCCC2)o1,2%,nt,-1%,4.1µM*,?
Cc1cccc(Nc2nc(N3CCCCC3)nc(N3CCCCC3)n2)c1,-11%,-27%,-11%,278%,?
COc1ccc(-c2csc(NC(=S)NC(=O)/C=C/c3ccco3)n2)cc1Br,17%,0%,12%,?,10µM*
O=C(CCNC(=O)c1ccc(Br)cc1)Nc1ccc(S(=O)(=O)Nc2ncccn2)cc1,-14%,8%,nt,20%,-6%
O=C(C[n+]1ccc2ccccc2c1)c1ccccc1,-16%,-1%,5%,9.3µM*,?
